Key:
Type in all cases: functional
[1] = molecular target: Solute carrier family 2, facilitated glucose transporter member 1 (Homo sapiens) (UniProt P11166); test: ST_JUDE_LEISH: Cytotoxicity at 2uM final concentration against transgenic Leishmania Mexicana promastigotes LmGLUT1 that are glucose transport deficient and complemented with the human glucose transporter GLUT1. Activity is measured by DNA content using SYBR green in vitro
[2] = molecular target: Hexose transporter 1 (Plasmodium falciparum) (UniProt O97467); test: ST_JUDE_LEISH: Cytotoxicity at 2uM final concentration against transgenic Leishmania Mexicana promastigotes LmPfHT that are glucose transport deficient and complemented with the Plasmodium falciparum hexose transporter. Activity is measured by DNA content using SYBR green in vitro
[3] = molecular target: Glucose transporter (Leishmania mexicana) (UniProt O61059); test: ST_JUDE_LEISH: Cytotoxicity at 2uM final concentration against transgenic Leishmania Mexicana promastigotes LmGT2 that are glucose transport deficient and complemented with the L. Mexicana glucose transporter 2. Activity is measured by DNA content using SYBR green in vitro

Solute carrier family 2, facilitated glucose transporter member 1 (Homo sapiens), sequence (P11166 whole entry): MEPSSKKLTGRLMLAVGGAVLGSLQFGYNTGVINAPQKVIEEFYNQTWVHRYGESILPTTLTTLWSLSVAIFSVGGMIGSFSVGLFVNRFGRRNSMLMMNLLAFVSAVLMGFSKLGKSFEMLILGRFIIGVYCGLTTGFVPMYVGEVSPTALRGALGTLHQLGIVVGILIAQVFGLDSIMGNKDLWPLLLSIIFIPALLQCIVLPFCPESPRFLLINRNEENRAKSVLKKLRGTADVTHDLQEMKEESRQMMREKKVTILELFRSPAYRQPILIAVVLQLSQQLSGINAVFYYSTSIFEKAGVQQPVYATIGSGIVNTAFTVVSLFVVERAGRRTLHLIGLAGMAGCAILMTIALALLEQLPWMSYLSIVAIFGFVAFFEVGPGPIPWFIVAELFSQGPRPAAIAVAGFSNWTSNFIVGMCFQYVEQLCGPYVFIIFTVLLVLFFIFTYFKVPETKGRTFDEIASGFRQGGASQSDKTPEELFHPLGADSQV

Compound: O=C(NC1CCC1)C1CCN(C(c2ccc(Cl)cc2)c2ccc(Cl)cc2)CC1
- inhibition [1]: -0.62%
- inhibition [2]: 1.93%
- inhibition [3]: -0.82%

Compound: CCOc1ccccc1CNc1nccc(NCCc2cn(C)c3ccccc23)n1
- inhibition [1]: 7.77%
- inhibition [2]: 3.5%
- inhibition [3]: 2.49%

Compound: FC(F)(F)c1cccc(C=NNc2nc3ccccc3[nH]2)c1
- inhibition [1]: 10.7%
- inhibition [2]: 8.25%
- inhibition [3]: 5.13%

Compound: Cc1nnc2c(NC(=O)NC3CCCC3)cc3ccc(-c4cccc(CN5CCN(C)CC5)c4)cc3n12
- inhibition [1]: 6.21%
- inhibition [2]: 6.49%
- inhibition [3]: 5.53%

Compound: COc1ccc(CNC2CCN(C)CC2)cc1-c1ccc(S(=O)(=O)NC2CCC2)c(F)c1
- inhibition [1]: 0.83%
- inhibition [2]: 0.39%
- inhibition [3]: 1.91%

Compound: Cc1ccc(-c2nc3cc(C(=O)NC4CCN(Cc5ccccc5)CC4)ccc3[nH]2)cc1
- inhibition [1]: 6.09%
- inhibition [2]: 2.07%
- inhibition [3]: 0.96%

Compound: COc1ccc(CNC2Cc3ccccc3C2)cc1-c1ccc(S(=O)(=O)NCCN2CCCC2)c(F)c1
- inhibition [1]: 28.3%
- inhibition [2]: 14%
- inhibition [3]: 6.14%

Compound: Nc1c(Cl)cc(C(O)CNCCCCCCCCCc2ccccn2)cc1Cl (centres undefined)
- inhibition [1]: 0.94%
- inhibition [2]: -0.21%
- inhibition [3]: 0.6%
